Laboratory results as given in PubChem BioAssay (NCATS).
Inconclusive results are not listed. A call without a number means that no potency is given here. The source made the active and inactive calls. Calls follow the shape of the dose curve; as a rule, active = well fitted inhibition curve with a large enough effect; inconclusive = small, poorly fitted or top-dose-only effect; inactive = flat fitted curve, though single readings scatter.
Potency is read from the fitted curve at half-maximal effect.

These compounds were tested on astro (assay: Drug repurposing screens with cells derived from glioblastoma tumor samples (AID 1345199; also: nearly all actives have a fitted effect of over 40% in size)). Settings: viability, ATP luminescence, 48 h; series mostly up to 45.9 µM.
Summary of the method: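 Four patient lines of CD133+ GBM neurospheres were screened at several concentrations; hits were retested in those lines plus three slower-growing GBM lines, using 48-hour treatment and ATP-based viability.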
In the case of `O=C(Nc1ccc([N+](=O)[O-])cc1)Nc1ccc([N+](=O)[O-])cc1`, the Potency is reported as “inactive”.
In the case of `O=S(=O)(O)c1ccc(O)cc1`, the Potency is reported as “inactive”.
For `COc1ccc(C(=O)c2ccccc2O)c(O)c1`, the Potency was “inactive”.
For `CC(=O)Nc1ccc(OCC(O)CNC(C)C)cc1` (configuration not stated), the Potency was “inactive”.
With `N#CCC(=O)NN` the Potency was “inactive”.
For `CCN[C@@H]1C[C@H](N)[C@@H](OC2OC(CN)=CCC2N)[C@H](O)[C@H]1O[C@H]1OC[C@](C)(O)[C@H](NC)[C@H]1O` (some centres not stated), the Potency was “inactive”.
For `CC(=O)NCCCCCC(=O)O`, the Potency was “inactive”.
For `Cc1ccccc1OCC(O)CO` (configuration not stated), the Potency was “inactive”.
`O=C(Nc1ncc([N+](=O)[O-])s1)c1cccs1` was tested, and the Potency was 15.8 µM (active).
In the case of `CCOC(=O)[C@@](C)(N)Cc1ccc(O)c(O)c1`, the Potency is reported as “inactive”.
In the case of `COc1cc(C(=O)NCc2ccc(OCCN(C)C)cc2)cc(OC)c1OC`, the Potency is reported as “inactive”.
`CC(CNC1CCCCC1)OC(=O)c1ccccc1` (configuration not stated) was tested, and the Potency was “inactive”.
With `Nc1nc(N)c(-c2ccccc2)s1` the Potency was “inactive”.
With `O=[N+]([O-])c1ccc(/C=N\O)o1` the Potency was “inactive”.
With `Cl/C(=C\n1cncn1)c1ccc(Cl)cc1Cl` the Potency was “inactive”.
`O=C(CCN1CCN2CCCC2C1)N1c2ccccc2Sc2ccc(Cl)cc21` (configuration not stated) was tested, and the Potency was “inactive”.
`N[C@H](C(=O)O)[C@@H](O)c1ccc(O)c(O)c1` was tested, and the Potency was “inactive”.
In the case of `CCC1Nc2cc(Cl)c(S(N)(=O)=O)cc2S(=O)(=O)N1` (configuration not stated), the Potency is reported as “inactive”.
For `C=C[C@H]1CN2CC[C@H]1C[C@@H]2[C@@H](O)c1ccnc2ccc(OC)cc12`, the Potency was “inactive”.
For `COc1cc(C)nc(-n2nc(C)cc2OC)n1`, the Potency was “inactive”.
In the case of `CCN(CC)CCNC(=O)c1cc(Br)c(N)cc1OC`, the Potency is reported as “inactive”.
For `CCOC(=O)c1c(N)sc2c1CCN(Cc1ccccc1)C2`, the Potency was “inactive”.
In the case of `O=C1C(CCS(=O)c2ccccc2)C(=O)N(c2ccccc2)N1c1ccccc1` (configuration not stated), the Potency is reported as “inactive”.
With `OC[C@H]1O[C@@H](Oc2ccc(O)cc2)[C@H](O)[C@@H](O)[C@@H]1O` the Potency was “inactive”.
In the case of `COC(=O)C(c1ccccc1Cl)N1CCc2sccc2C1` (configuration not stated), the Potency is reported as “inactive”.
With `COc1ccc2c(c1)c1c3n2CCN(C)C3=NCC1` the Potency was “inactive”.
With `Nc1ccc(S(=O)(=O)Nc2cnc3ccccc3n2)cc1` the Potency was “inactive”.
In the case of `CNCCc1ccccn1`, the Potency is reported as “inactive”.
`C[C@@]12C(=O)OC(=O)[C@]1(C)C1CCC2O1` was tested, and the Potency was 0.631 µM (active).
In the case of `CCOC(=O)c1ccc(N)cc1`, the Potency is reported as “inactive”.
For `CCOC(=O)C(C#N)=C(c1ccccc1)c1ccccc1`, the Potency was “inactive”.
In the case of `O[C@@H](c1cc(C(F)(F)F)nc2c(C(F)(F)F)cccc12)[C@H]1CCCCN1`, the Potency is reported as 22.4 µM (active).
For `CC(C(=O)O)c1cccc(Oc2ccccc2)c1` (configuration not stated), the Potency was “inactive”.
For `Cc1ccc(-c2ncc(Cl)cc2-c2ccc(S(C)(=O)=O)cc2)cn1`, the Potency was “inactive”.
For `C[C@@H](O)[C@H]1C(=O)N2C(C(=O)O)=C(S[C@@H]3CN[C@H](CNS(N)(=O)=O)C3)[C@H](C)[C@H]12`, the Potency was “inactive”.
`CCCCNC(=O)NS(=O)(=O)c1ccc(N)cc1` was tested, and the Potency was “inactive”.
`O=C(O)CCNC(=O)c1ccccc1` was tested, and the Potency was “inactive”.
